In the supplement of paper PMC10127200:
Structures can show the parent of a compound that is named as a salt.

What was measured:
Assay in all cases: Euclidean distance of Cell Painting phenotypic profile (signed KS, 77 features) to DMSO centroid (dimensionless distance); higher = stronger phenotypic change vs DMSO (phenoactivity)
Details in all cases: 48 h; 5 or 10 uM (library dependent)
786-O = tested on: 786-O
Summary of the method: (§1)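 At 10 or 5 uM, as set by the library, and 0.1% DMSO final, compounds were applied for 48 h to five cancer lines and one healthy fibroblast line. Stained cells were imaged confocally at 20X in 9 fields per well, and Harmony extracted 77 features scored as signed Kolmogorov-Smirnov statistics against vehicle wells on the same plate. Profiles underwent plate-position correction, correlation weighting and replicate averaging at the top dose. Phenoactivity is the Euclidean distance from each such profile to the median vehicle profile.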

A549 = tested on: A549
Summary of the method: as §1

DU145 = tested on: DU145
Summary of the method: as §1

FB = tested on: FB
Summary of the method: as §1

HEPG2 = tested on: HEPG2
Summary of the method: as §1

OVCAR4 = tested on: OVCAR4
Summary of the method: as §1

| SMILES | Euclidean distance (786-O) | Euclidean distance (A549) | Euclidean distance (DU145) | Euclidean distance (FB) | Euclidean distance (HEPG2) | Euclidean distance (OVCAR4) |
| --- | --- | --- | --- | --- | --- | --- |
| C[C@H]1O[C@H](O[C@H]2[C@H](O)[C@@H](O)[C@@H](O)[C@H](O)[C@@H]2O)[C@@H](N)C[C@@H]1NC(=N)C(=O)O [Kasugamycin hydrochloride] | 1.08 | 0.816 | 0.855 | 1.2 | 0.528 | 0.934 |
| Cc1ccc(/N=C/N(C)/C=N/c2ccc(C)cc2C)c(C)c1 [Amitraz] | 0.966 | 0.885 | 0.902 | 0.718 | 0.47 | 0.684 |
| C[C@]12N[C@H](Cc3ccccc31)c1ccccc12 [MK-801 (Dizocilpine)] | 0.525 | 0.829 | 1.2 | 0.635 | 1.41 | 1.23 |
| CC(=O)O[C@H]1CC[C@H]2[C@@H]3CCC4=CC(=O)CCC4=C3C=C[C@]12C [Trenbolone acetate] | 0.864 | 0.493 | 1.04 | 0.72 | 1.19 | 0.778 |
| CC(=O)O[C@H]1C[C@H](O[C@H]2[C@@H](O)C[C@H](O[C@H]3[C@@H](O)C[C@H](O[C@H]4CC[C@@]5(C)[C@H](CC[C@@H]6[C@@H]5C[C@@H](O)[C@]5(C)[C@@H](C7=CC(=O)OC7)CC[C@]65O)C4)O[C@@H]3C)O[C@@H]2C)O[C@H](C)[C@H]1O[C@@H]1O[C@H](CO)[C@@H](O)[C@H](O)[C@H]1O [Lanatoside C] | 6.1 | 5.41 | 7.41 | 3.88 | 2.69 | 6.46 |
| CC(O)(CS(=O)(=O)c1ccc(F)cc1)C(=O)Nc1ccc(C#N)c(C(F)(F)F)c1 (stereo unspecified) [Bicalutamide] | 1.1 | 1.04 | 0.992 | 1.28 | 0.832 | 1.65 |
| CC[C@@H]1/C=C/C=C/C[C@H](C)[C@H](O)[C@](C)(O)C(=O)[C@H](C)[C@@H](O)[C@H](C)C(=O)[C@H](C)[C@@H](O)[C@H](C)/C=C/C(=O)O[C@H]2[C@@H](C)[C@@H](CC1)O[C@@]1(CC[C@@H](C)[C@@H](C[C@H](C)O)O1)[C@@H]2C [Oligomycin A] | 1.81 | 2.18 | 1.46 | 0.998 | 3.19 | 1.22 |
| Cc1cc(C(C#N)c2ccc(Cl)cc2)c(Cl)cc1NC(=O)c1cc(I)cc(I)c1O (stereo unspecified) [Closantel] | 1.21 | 0.707 | 0.758 | 0.654 | 0.749 | 0.648 |
| C[C@@H]1CC[C@H]2[C@@H](C)C(=O)O[C@@H]3O[C@@]4(C)CC[C@@H]1[C@]32OO4 [Artemisinin] | 1.18 | 1.01 | 1.43 | 0.903 | 1.24 | 1.25 |
| O=c1[nH]c2ccccc2n1CCCN1CCC(n2c(=O)[nH]c3cc(Cl)ccc32)CC1 [Domperidone] | 1.75 | 1.18 | 2.1 | 1.14 | 0.776 | 1.67 |
| c1cc2c(cc1[C@H]1OC[C@H]3[C@@H]1CO[C@@H]3c1ccc3c(c1)OCO3)OCO2 [Sesamin] | 1.03 | 0.791 | 0.678 | 1.13 | 2.07 | 1.1 |
